Among the test systems are NCI-H23 lung; NCI-H226 lung; NCI-H322M lung; HOP-62 NSCLC; NCI-H460 lung; HOP-92 NSCLC; NCI-H522 lung; A549/ATCC NSCLC; 786-0 renal; COLO 205 colon.
Holding throughout (test): NCI-60 one-dose screen, 48 h (100 = growth as untreated, 0 = no growth, -100 = all killed)
Common to all, as to conditions: 10 µM unless noted

This is an account of results in PubChem BioAssay (NCI).

About 83,000 compounds went through this panel and 20% of them were active in at least one assay; those are over-represented in the sample as a whole.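 Plates (96-well) were seeded with cells, treated with compound at one concentration, and incubated for 48 hours before percent growth was determined.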 Values without a mark were called inactive. Active and inactive are the calls of the source. The calls were made as follows: active = growth percent below 10; inactive = the rest.

For the compound `C=CCN1C(=O)c2cccc3c(-c4ccc5c(c4)ncn5C4CCCCC4)ccc(c23)C1=O`, the growth in the test on NCI-H23 lung was 50.5%; in the test with NCI-H226 lung, 44.8%; in the test on NCI-H322M lung it was 93.9%; with HOP-62 NSCLC, 67.1%; with NCI-H460 lung, 58.2%; in the test on HOP-92 NSCLC, 32.4%. The growth was 52% with NCI-H522 lung, 58.3% in the test on A549/ATCC NSCLC, 58.8% in the test on 786-0 renal and 47% in the test with COLO 205 colon.
`Nc1ncnc2c1ccn2-c1cccc(NC(=O)c2ccc(N3CCOCC3)c(C(F)(F)F)c2)c1`: the growth in the test with NCI-H23 lung was 49.8%; in the test on NCI-H226 lung, 60%; in the test with NCI-H322M lung, 80.6%; with HOP-62 NSCLC, 71.3%; in the test on NCI-H460 lung, 28.8%; with HOP-92 NSCLC, 20.5%. The growth was 18.7% with NCI-H522 lung, 28.1% in the test on A549/ATCC NSCLC, 86.4% with 786-0 renal and 49% in the test with COLO 205 colon.
For the compound `C=C1C(=O)O[C@H]2[C@H]1CC/C(C=Nc1c(N)cc(C(F)(F)F)cc1C(F)(F)F)=C\CC[C@@]1(C)O[C@@H]21`, the growth with NCI-H23 lung was -29% (active); in the test with NCI-H226 lung, -53.1% (active); in the test with NCI-H322M lung, 49.3%; in the test with HOP-62 NSCLC it was 21.3%; in the test with NCI-H460 lung, -17.9% (active); with HOP-92 NSCLC it was -39.9% (active). Also, the growth with NCI-H522 lung is -55.4% (active); with A549/ATCC NSCLC, 11.9%; with 786-0 renal, -66.5% (active); in the test with COLO 205 colon it was -59.7% (active).
For `Cc1nc(NC(=O)N2CCC[C@H]2C(N)=O)sc1-c1ccnc(C(C)(C)C(F)(F)F)c1`, the growth is 57.9% in the test with NCI-H23 lung; 71% with NCI-H226 lung; 6.7% (active) in the test on NCI-H322M lung; 49.4% in the test with HOP-62 NSCLC; 24% in the test with NCI-H460 lung; -4.57% (active) in the test on HOP-92 NSCLC. Further, the growth is 33.6% in the test with NCI-H522 lung, 21% in the test on A549/ATCC NSCLC, 59.5% in the test on 786-0 renal and 13.7% in the test with COLO 205 colon.
Consider `O=C(Cn1c(=O)ccn(CCCCCCCCOc2ccc(Br)cc2)c1=O)Nc1ccc(Oc2ccc(Cl)cc2)cc1`, for which the growth in the test on NCI-H23 lung is 47.8%; in the test on NCI-H226 lung, 56.6%; in the test with NCI-H322M lung, 102%; in the test on HOP-62 NSCLC, 67.1%; in the test with NCI-H460 lung, 56.8%; in the test with HOP-92 NSCLC it was 22.4%. In addition, the growth was 44.6% in the test on NCI-H522 lung, 54.4% in the test with A549/ATCC NSCLC, 65.7% with 786-0 renal and 76.7% with COLO 205 colon.
Take `CC(C)(C)c1cnc(CSc2cnc(NC(=O)C3CCNCC3)s2)o1`: the growth with NCI-H23 lung is -22.2% (active); in the test on NCI-H226 lung, 3.09% (active); in the test on NCI-H322M lung, 5.62% (active); in the test on HOP-62 NSCLC it was -16.2% (active); in the test on NCI-H460 lung it was 2.67% (active); in the test with HOP-92 NSCLC, -8.65% (active). The growth in the test with NCI-H522 lung is -24.8% (active); in the test with A549/ATCC NSCLC it was 1.61% (active); in the test on 786-0 renal, 12%; with COLO 205 colon, -45.3% (active).
Regarding `NC1(c2ccc(-c3nc4ccn5c(=O)[nH]nc5c4cc3-c3ccccc3)cc2)CCC1`, the growth in the test with NCI-H23 lung was 73.5%; in the test with NCI-H226 lung, 67.7%; in the test on NCI-H322M lung, 59.2%; in the test on HOP-62 NSCLC it was 50.3%; with NCI-H460 lung, 23.6%; in the test on HOP-92 NSCLC, 23.2%. In addition, the growth in the test on NCI-H522 lung is 5.02% (active); with A549/ATCC NSCLC, 32.8%; with 786-0 renal it was 9.74% (active); in the test on COLO 205 colon, -19.8% (active).
In the case of `CC1(O)CC(c2nc(-c3ccc4ccc(-c5ccccc5)nc4c3)c3c(N)nccn23)C1` (stereo not given), the growth is 33.9% in the test with NCI-H23 lung; 36.1% with NCI-H226 lung; 0.394% (active) with NCI-H322M lung; 28.6% in the test on HOP-62 NSCLC; 25.2% with NCI-H460 lung; -13.2% (active) with HOP-92 NSCLC. The growth was 31.3% in the test with NCI-H522 lung, 33.5% in the test on A549/ATCC NSCLC, 43.8% in the test with 786-0 renal and -22.2% (active) in the test with COLO 205 colon.
Take `CNC(=O)c1c(C)oc2cc(Oc3ncnc4cc(OC)c(OC)cc34)ccc12`: the growth is 93.8% in the test on NCI-H23 lung; 59.4% in the test on NCI-H226 lung; 93.9% with NCI-H322M lung; 82.9% in the test with HOP-62 NSCLC; 106% in the test on NCI-H460 lung; 81.1% in the test on HOP-92 NSCLC. For the same compound, the growth in the test on NCI-H522 lung is 89.5%; in the test with A549/ATCC NSCLC it was 81.1%; in the test with 786-0 renal it was 102%; in the test with COLO 205 colon, 108%.
As to `COc1ccc(C2OC(c3cc(-c4cc5ccccc5o4)nn3-c3ccccc3)=NN2C(C)=O)cc1` (stereo not given), the growth was 92.5% in the test with NCI-H23 lung; 91% with NCI-H226 lung; 97.9% in the test with NCI-H322M lung; 91.4% in the test with HOP-62 NSCLC; 104% in the test with NCI-H460 lung; 74.1% with HOP-92 NSCLC. Also, the growth in the test with NCI-H522 lung is 83.4%; in the test on A549/ATCC NSCLC it was 102%; in the test with 786-0 renal, 92.9%; in the test on COLO 205 colon it was 103%.
Take `COc1cc(OC)c(C(=O)/C=C/c2cc3c(cc2OCc2ccccc2)OC(C)(C)CC3)cc1CC=C(C)C`: the growth with NCI-H23 lung is 48.2%; with NCI-H226 lung it was 43.2%; with NCI-H322M lung, 79.6%; with HOP-62 NSCLC, 85.2%; in the test with NCI-H460 lung it was 78.6%; in the test with HOP-92 NSCLC, -21.7% (active). In addition, the growth was 65.2% in the test with NCI-H522 lung, 32.9% in the test on A549/ATCC NSCLC, 79.9% in the test with 786-0 renal and 84.7% in the test on COLO 205 colon.
As to `CC/C=C\C[C@H]1C/C=C2/C(=O)C=C[C@@H]2C/C=C\CCCC(=O)O1`, the growth is -12.5% (active) in the test on NCI-H23 lung; -54.8% (active) with NCI-H226 lung; 16.7% in the test on NCI-H322M lung; 44.2% in the test on HOP-62 NSCLC; -33.7% (active) with NCI-H460 lung; -36.6% (active) in the test on HOP-92 NSCLC. Moreover, the growth with NCI-H522 lung was -45.1% (active); in the test on A549/ATCC NSCLC, -25.2% (active); in the test with 786-0 renal, -79.9% (active); with COLO 205 colon it was -13.1% (active).
In the case of `CCN1CCN(CCCN(C[C@H]2Cc3ccccc3CN2)[C@H]2CCCc3cccnc32)CC1`, the growth with NCI-H23 lung is 101%; in the test with NCI-H226 lung, 83.7%; in the test with NCI-H322M lung, 79.7%; in the test on HOP-62 NSCLC, 65.2%; with NCI-H460 lung it was 89.8%; in the test on HOP-92 NSCLC, 60.3%. The growth with NCI-H522 lung is 89.3%; in the test with A549/ATCC NSCLC it was 90.9%; in the test with 786-0 renal, 83.3%; in the test on COLO 205 colon it was 97.2%.
